Laboratory results taken from PubChem BioAssay.
For some of these results: Entries with a potency or affinity are not part of this list. Active and inactive are the calls of the source.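 How the source made its calls, unless noted: active means calcium signal cut by more than 3 SD below the full-agonist control yet still positive, in both repeats and the earlier primary screen; inactive means the rest.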

Assays:
[1] = system: TRPC4 beta (transient receptor potential cation channel C4), mouse; assay: activators of mouse TRPC4 channel, confirmation, cell-based, Fluo4 calcium, HEK293 TRPC4beta/mu-opioid, duplicates, 10 µM (AID 2426;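 active means fluorescence ratio normalized to control raised more than 50% in primary screen plus both repeat runs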); details: Fluo4 calcium fluorescence, at 10 µM; active compounds read high
[2] = system: transient receptor potential cation channel C4 beta (TRPC4), mouse; assay: activators of mouse TRPC4 channel, confirmation, cell-based, second round, Fluo4, HEK293 TRPC4beta/mu-opioid, 1 µM (AID 2461;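 active means primary screen active and over 50% activation in each of two duplicate runs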); details: Fluo4 calcium fluorescence, at 1 µM; active compounds read high
[3] = system: TRPC4 (transient receptor potential cation channel C4 beta), mouse; assay: positive allosteric modulators of mouse TRPC4, confirmation, cell-based, second round, Fluo-4, HEK293 TRPC4beta/mu-opioid, 1 µM (AID 2554;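 active means primary screen hit whose fluorescence ratio, in both repeats, exceeds the weak agonist control mean by 3 SD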); details: DAMGO EC20, Fluo-4 calcium flux, at 1 µM; active compounds read high
[4] = system: TRPC4 beta (transient receptor potential cation channel C4), mouse; assay: positive allosteric modulators of mouse TRPC4, confirmation, cell-based, Fluo-4, HEK293 TRPC4beta/mu-opioid (AID 2555;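 active means primary screen hit whose calcium fluorescence ratio, in both repeats, exceeds the weak agonist control mean by 3 SD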); details: DAMGO EC20, Fluo-4 calcium flux, at 10 µM; active compounds read high
[5] = target: Short transient receptor potential channel 4 (Mus musculus) (UniProt Q9QUQ5); assay: inhibitors of mouse TRPC4 channel, confirmation, cell-based, Fluo4, HEK293 TRPC4beta/mu-opioid (AID 2636); details: DAMGO, Fluo4 calcium flux, at 10 µM; active compounds read high
[6] = target: Short transient receptor potential channel 4 (Mus musculus) (UniProt Q9QUQ5); assay: inhibitors of mouse TRPC4 channel, confirmation, cell-based, second round, Fluo4, HEK293 TRPC4beta/mu-opioid, 1 µM (AID 2637;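 active means calcium signal ratio cut to more than 3 SD under the fully stimulated control mean yet still positive, in both repeats and the primary screen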); details: Fluo4 calcium flux, DAMGO, at 1 µM; active compounds read high
[7] = target: Short transient receptor potential channel 4 (Mus musculus) (UniProt Q9QUQ5); assay: mouse TRPC4 channel activators, dose response, cell-based, HEK293 TRPC4/mu-opioid, Fluo-4 calcium (AID 434937;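 active means primary screen activator hit with a dose response curve and TRPC4 channel activation at any tested dose; inactive means no activation, no dose response, or not a primary hit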)
[8] = target: Short transient receptor potential channel 4 (Mus musculus) (UniProt Q9QUQ5); assay: TRPC4 positive allosteric modulators, dose response, cell-based, HEK293 TRPC4/mu-opioid, Fluo-4 calcium, EC20 DAMGO (AID 434941;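 active means earlier screen potentiator hit that boosts the TRPC4 ion channel at some dose, with a dose response; inactive means no potentiation, no dose response, or not a prior hit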;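 further: calcium entry triggered by an EC20 dose of DAMGO at the co-expressed mu-opioid receptor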)
[9] = target: Short transient receptor potential channel 4 (Mus musculus) (UniProt Q9QUQ5); assay: mouse TRPC4 channel inhibitors, dose response, cell-based, HEK293 TRPC4/mu-opioid, Fluo-4 calcium (AID 434942;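 active means primary screen inhibitor hit that blocks the TRPC4 channel at some tested dose, yielding a dose curve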)
[10] = target: Short transient receptor potential channel 6 (Mus musculus) (UniProt Q61143); assay: inhibition of mouse TRPC6 channel, confirmation, selectivity assay for TRPC4 inhibitor project, cell-based, HEK293, membrane potential dye, duplicate (AID 434948;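 active means active in primary screen and both duplicates, each dropping signal beyond three positive-control SD with fluorescence still positive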); details: HEK293 TRPC6, membrane potential dye fluorescence, at 10 µM, stimulated with maximal-effect acetylcholine; active compounds read high
[11] = target: Short transient receptor potential channel 6 (Mus musculus) (UniProt Q61143); assay: activation of mouse TRPC6 channel, confirmation, selectivity assay for TRPC4 activator project, cell-based, HEK293, membrane potential dye, duplicate (AID 434950;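 active means membrane potential signal rise above negative control mean plus 3 SD in both duplicates, also active in the earlier TRPC4 screen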); details: HEK293 TRPC6, membrane potential fluorescence, at 10 µM; active compounds read high
[12] = target: Short transient receptor potential channel 6 (Mus musculus) (UniProt Q61143); assay: TRPC6 potentiation by TRPC4 potentiator hits, confirmation, selectivity assay for TRPC4 potentiator project, HEK293 cells, membrane potential dye, duplicate (AID 434952;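 active means compound raising the membrane signal above positive-control mean plus 3 SD in both repeats, and a primary screen hit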); details: HEK293 TRPC6, membrane potential dye fluorescence, at 10 µM, maximal acetylcholine added after compound; active compounds read high
[13] = target: Short transient receptor potential channel 4 (Mus musculus) (UniProt Q9QUQ5); assay: calcium flux activators in TRPC4/5HT1a cells, counter-screen for TRPC4 activator project, cell-based, second counter screen, HEK293 TRPC4/5HT1a, Fluo-4 (AID 434977;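 active means calcium signal rise above buffer-control mean plus 5 SD in both duplicates, and also a hit in the primary screen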); details: Fluo-4 calcium flux, at 10 µM; active compounds read high
[14] = calcium flux inhibitors in TRPC4/5HT1a cells, confirmation, counter-screen for TRPC4 inhibitor project, cell-based, second counter screen, HEK293 TRPC4/5HT1a, Fluo-4 (AID 434978;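 active means primary screen active whose calcium signal fell more than 3 SD beyond the full-serotonin control mean in both duplicate plates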;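 further: serotonin given first at submaximal then at maximal dose after compound preincubation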); details: Fluo-4 calcium flux, at 10 µM, serotonin added to trigger calcium flux; active compounds read high
[15] = system: TRPC4 (mouse), co-expressed with 5HT1a in HEK293; assay: calcium flux potentiators in TRPC4/5HT1a cells, confirmation, counter-screen for TRPC4 potentiator project, cell-based, second counter screen, HEK293 TRPC4/5HT1a, Fluo-4 (AID 434979;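 active means signal rise over 3 SD above mean of control wells given weak agonist, in both repeats and first screen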); details: Fluo-4 calcium flux, at 10 µM, serotonin added at its EC20 dose; active compounds read high
[16] = calcium flux activation in mu-opioid HEK293 cells, confirmation, counter-screen for TRPC4 activator project, cell-based, HEK293 mu-opioid receptor line (AID 449723;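 active means hit in primary screen, with calcium signal over 5 SD above buffer well mean in both duplicates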;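 further: counter screen cells carry the mu-opioid receptor alone and lack TRPC4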); details: Fluo-4 calcium fluorescence, at 10 µM; active compounds read high
[17] = calcium flux enhancement in mu-opioid HEK293 cells, confirmation, counter-screen for TRPC4 allosteric potentiator project, cell-based, HEK293 mu-opioid receptor line (AID 449724;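 active means calcium signal rise more than 3 SD above the low-dose agonist control mean, in both duplicate plates and the primary screen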); details: Fluo-4 calcium flux, at 10 µM, compound added before EC20 DAMGO stimulus; active compounds read high
[18] = thallium flux activation in parental CHO cells, counter-screen for KCNQ1 potentiator project (AID 493006;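 active means duplicate-averaged activation above buffer control mean plus 5 SD of those controls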;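 on activation: fluorescence ratio of max minus min over baseline after K+ and Tl+ depolarization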); details: parental CHO-K1 cells, FluxOR thallium flux, at 10 µM; active compounds read high
[19] = target: Potassium voltage-gated channel subfamily KQT member 1 (Homo sapiens) (UniProt P51787); assay: KCNQ1 potassium channel potentiators, confirmation, FluxOR thallium flux, CHO cells, duplicates (AID 493007;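 active means potentiation averaged over duplicate wells exceeding buffer-only control mean by more than 3 SD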;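 on outcome: cells depolarized by a potassium plus thallium sulfate stimulus after compound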;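 on potentiation: 0% = buffer-only wells and 100% = R-L3 activator control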); details: KCNQ1 cell line, FluxOR thallium flux fluorescence, at 10 µM; active compounds read high, % of reference activator effect, buffer zero
[20] = target: Potassium voltage-gated channel subfamily KQT member 2 (Rattus norvegicus) (UniProt O88943); assay: rat KCNQ2 channel potentiation, selectivity assay for KCNQ1 potentiator project, KCNQ2-CHO-K1 cells (AID 493009;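 active means mean duplicate potentiation above the buffer control mean plus 5 SD of buffer wells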;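 further: assay conditions were tuned for KCNQ1 rather than KCNQ2 modulators; signal is max minus min fluorescence divided by baseline after thallium stimulus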); details: FluxOR thallium flux fluorescence, at 10 µM; active compounds read high, scaled: buffer 0, activator control 100
Chain of Potassium voltage-gated channel subfamily KQT member 2 (Rattus norvegicus) (O88943 whole entry, looked up): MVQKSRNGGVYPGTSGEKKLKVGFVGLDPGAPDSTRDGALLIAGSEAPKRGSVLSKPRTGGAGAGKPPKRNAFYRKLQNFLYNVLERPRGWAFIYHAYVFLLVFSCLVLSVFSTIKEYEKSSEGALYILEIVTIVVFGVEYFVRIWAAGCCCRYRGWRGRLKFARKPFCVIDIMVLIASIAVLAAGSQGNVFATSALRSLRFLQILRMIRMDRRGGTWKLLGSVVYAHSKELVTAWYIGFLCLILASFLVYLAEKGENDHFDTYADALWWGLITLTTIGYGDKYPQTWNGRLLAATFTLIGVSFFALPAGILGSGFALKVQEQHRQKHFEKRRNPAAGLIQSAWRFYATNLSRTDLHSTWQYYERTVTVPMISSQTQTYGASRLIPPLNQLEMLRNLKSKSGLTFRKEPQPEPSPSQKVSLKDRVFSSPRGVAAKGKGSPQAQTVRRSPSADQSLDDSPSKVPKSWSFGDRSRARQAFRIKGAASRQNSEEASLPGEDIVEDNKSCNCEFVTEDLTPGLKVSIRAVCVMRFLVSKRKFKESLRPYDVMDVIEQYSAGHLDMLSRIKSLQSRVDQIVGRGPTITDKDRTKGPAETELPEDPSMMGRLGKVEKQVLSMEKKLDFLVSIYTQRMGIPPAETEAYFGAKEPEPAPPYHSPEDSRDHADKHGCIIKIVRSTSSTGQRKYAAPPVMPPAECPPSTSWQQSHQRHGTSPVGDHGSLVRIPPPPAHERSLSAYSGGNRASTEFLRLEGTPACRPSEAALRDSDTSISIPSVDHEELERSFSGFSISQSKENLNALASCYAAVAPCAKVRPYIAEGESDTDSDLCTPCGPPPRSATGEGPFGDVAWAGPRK

Chain of Short transient receptor potential channel 6 (Mus musculus) (Q61143 whole entry, looked up): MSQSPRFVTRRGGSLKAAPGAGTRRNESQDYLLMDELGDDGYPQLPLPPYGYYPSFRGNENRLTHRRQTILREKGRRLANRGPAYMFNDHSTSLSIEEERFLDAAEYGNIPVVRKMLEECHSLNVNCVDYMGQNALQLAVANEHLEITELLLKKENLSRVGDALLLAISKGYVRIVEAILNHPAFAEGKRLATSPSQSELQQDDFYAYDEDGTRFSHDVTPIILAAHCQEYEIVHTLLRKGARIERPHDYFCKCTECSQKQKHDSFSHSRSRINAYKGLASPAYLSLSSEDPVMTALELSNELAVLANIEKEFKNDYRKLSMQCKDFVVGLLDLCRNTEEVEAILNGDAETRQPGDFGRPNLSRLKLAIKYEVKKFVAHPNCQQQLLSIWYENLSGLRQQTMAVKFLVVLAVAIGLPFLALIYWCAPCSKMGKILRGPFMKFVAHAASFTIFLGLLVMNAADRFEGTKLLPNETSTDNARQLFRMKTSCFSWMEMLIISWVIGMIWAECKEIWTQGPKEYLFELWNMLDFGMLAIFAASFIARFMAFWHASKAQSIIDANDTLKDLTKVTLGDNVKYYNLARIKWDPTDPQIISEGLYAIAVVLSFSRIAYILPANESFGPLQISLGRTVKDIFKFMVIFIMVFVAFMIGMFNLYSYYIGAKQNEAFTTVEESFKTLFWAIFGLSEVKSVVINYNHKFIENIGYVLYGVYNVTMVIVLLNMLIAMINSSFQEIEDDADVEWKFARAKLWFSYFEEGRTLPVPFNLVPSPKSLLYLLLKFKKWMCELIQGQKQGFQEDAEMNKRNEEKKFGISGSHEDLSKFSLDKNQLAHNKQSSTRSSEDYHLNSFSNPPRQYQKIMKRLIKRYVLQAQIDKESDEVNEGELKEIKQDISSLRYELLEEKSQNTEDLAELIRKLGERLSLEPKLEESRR
Chain of Short transient receptor potential channel 4 (Mus musculus) (Q9QUQ5 whole entry, looked up): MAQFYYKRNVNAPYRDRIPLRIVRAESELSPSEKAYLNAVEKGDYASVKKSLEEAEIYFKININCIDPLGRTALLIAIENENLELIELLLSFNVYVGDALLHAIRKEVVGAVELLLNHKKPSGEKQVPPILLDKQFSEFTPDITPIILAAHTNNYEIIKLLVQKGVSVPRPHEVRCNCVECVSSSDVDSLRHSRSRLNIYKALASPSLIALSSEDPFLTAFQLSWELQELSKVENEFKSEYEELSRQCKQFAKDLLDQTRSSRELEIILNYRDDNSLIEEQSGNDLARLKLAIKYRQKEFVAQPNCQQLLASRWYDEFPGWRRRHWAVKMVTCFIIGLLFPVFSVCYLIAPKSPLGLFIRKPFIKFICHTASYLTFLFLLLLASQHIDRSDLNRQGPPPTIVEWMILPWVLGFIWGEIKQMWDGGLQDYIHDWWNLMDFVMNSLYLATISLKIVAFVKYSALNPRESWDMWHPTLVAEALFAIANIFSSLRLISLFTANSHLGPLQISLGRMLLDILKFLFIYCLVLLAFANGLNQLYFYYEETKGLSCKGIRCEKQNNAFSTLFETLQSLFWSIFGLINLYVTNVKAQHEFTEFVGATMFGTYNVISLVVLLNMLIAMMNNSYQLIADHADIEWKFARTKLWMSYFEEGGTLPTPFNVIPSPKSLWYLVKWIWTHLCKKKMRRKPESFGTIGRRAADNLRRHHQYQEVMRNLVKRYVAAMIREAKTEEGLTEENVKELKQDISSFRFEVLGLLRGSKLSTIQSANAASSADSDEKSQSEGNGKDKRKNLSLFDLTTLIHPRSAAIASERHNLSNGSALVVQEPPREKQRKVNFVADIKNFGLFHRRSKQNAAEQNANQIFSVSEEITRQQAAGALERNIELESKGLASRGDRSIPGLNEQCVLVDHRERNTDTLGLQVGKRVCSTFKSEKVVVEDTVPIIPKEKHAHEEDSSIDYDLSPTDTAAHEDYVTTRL
Chain of Potassium voltage-gated channel subfamily KQT member 1 (Homo sapiens) (P51787 whole entry, looked up): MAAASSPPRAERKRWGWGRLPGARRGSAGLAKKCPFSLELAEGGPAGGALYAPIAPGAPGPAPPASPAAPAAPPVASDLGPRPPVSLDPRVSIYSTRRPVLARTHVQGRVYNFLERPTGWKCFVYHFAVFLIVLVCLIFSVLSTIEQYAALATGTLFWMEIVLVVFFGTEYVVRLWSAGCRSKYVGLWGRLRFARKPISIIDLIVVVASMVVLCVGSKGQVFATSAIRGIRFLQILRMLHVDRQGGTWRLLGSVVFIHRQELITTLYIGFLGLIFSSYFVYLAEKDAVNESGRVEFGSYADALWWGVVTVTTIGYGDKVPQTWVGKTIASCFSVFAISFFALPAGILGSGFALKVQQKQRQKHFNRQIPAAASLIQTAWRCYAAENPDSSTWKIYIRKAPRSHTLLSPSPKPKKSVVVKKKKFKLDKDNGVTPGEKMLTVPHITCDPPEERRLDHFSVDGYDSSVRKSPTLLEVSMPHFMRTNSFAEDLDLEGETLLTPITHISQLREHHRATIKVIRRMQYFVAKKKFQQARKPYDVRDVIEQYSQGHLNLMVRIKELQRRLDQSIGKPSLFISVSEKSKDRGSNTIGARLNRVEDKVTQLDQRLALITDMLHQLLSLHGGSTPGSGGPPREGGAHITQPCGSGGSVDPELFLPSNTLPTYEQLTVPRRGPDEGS

Cc1cc(C)c2c(=O)n(CC(=O)Nc3cccc(Cl)c3C)sc2n1
inactive: outcome [1] | outcome [2] | outcome [3] | outcome [5] | outcome [6] | outcome [7] | outcome [8] | outcome [9] | outcome [10] | outcome [11] | outcome [12] | outcome [13] | outcome [14] | outcome [16] | outcome [17] | outcome [18] | outcome [19] | outcome [20]
active: potentiation [4] 14% | potentiation [15] 9.63%

CCN(CC)CCCN(C(=O)c1cccs1)c1nc(-c2ccc(OC)cc2)cs1
inactive: outcome [1] | outcome [2] | outcome [3] | outcome [4] | outcome [5] | outcome [6] | outcome [7] | outcome [8] | outcome [9] | outcome [10] | outcome [11] | outcome [12] | outcome [13] | outcome [14] | outcome [15] | outcome [16] | outcome [17]

CC(C)NS(=O)(=O)c1ccc(NC(=O)C(C)Oc2ccc(C(=O)c3ccccc3)cc2)cc1 (configuration not stated)
active: potentiation [4] 36% | potentiation [15] 30.1%
inactive: outcome [1] | outcome [2] | outcome [3] | outcome [5] | outcome [6] | outcome [7] | outcome [8] | outcome [9] | outcome [10] | outcome [11] | outcome [12] | outcome [13] | outcome [14] | outcome [16] | outcome [17] | outcome [18] | outcome [19] | outcome [20]

CN(CC(=O)Nc1sc2c(c1C#N)CCCCC2)Cc1nc2ccccc2c(=O)[nH]1
inactive: outcome [1] | outcome [2] | outcome [3] | outcome [4] | outcome [5] | outcome [6] | outcome [7] | outcome [8] | outcome [9] | outcome [10] | outcome [11] | outcome [12] | outcome [13] | outcome [14] | outcome [15] | outcome [16] | outcome [17]

O=C(C[n+]1cc(-c2ccc(Br)cc2)n2c1CCCCC2)c1ccccc1
inactive: outcome [1] | outcome [2] | outcome [3] | outcome [4] | outcome [5] | outcome [6] | outcome [7] | outcome [8] | outcome [9] | outcome [10] | outcome [11] | outcome [12] | outcome [13] | outcome [14] | outcome [15] | outcome [16] | outcome [17]

Cc1ccc(C(=O)O)cc1N=Cc1cc(Br)cc(Br)c1O
active: activation [18] 222% | potentiation [19] 164% | potentiation [20] 192%
inactive: outcome [1] | outcome [2] | outcome [3] | outcome [4] | outcome [5] | outcome [6] | outcome [7] | outcome [8] | outcome [9] | outcome [10] | outcome [11] | outcome [12] | outcome [13] | outcome [14] | outcome [15] | outcome [16] | outcome [17]

O=C(Nc1cnn(C23CC4CC(CC(C4)C2)C3)c1)c1cnn2cccnc12
active: potentiation [3] 27% | potentiation [4] 61% | potentiation [15] 71.9%
inactive: outcome [1] | outcome [2] | outcome [5] | outcome [6] | outcome [7] | outcome [8] | outcome [9] | outcome [10] | outcome [11] | outcome [12] | outcome [13] | outcome [14] | outcome [16] | outcome [17]

CCCc1nc2oc3c(NCCCN(C)C)ncnc3c2c2c1CCCC2
inactive: outcome [1] | outcome [2] | outcome [3] | outcome [4] | outcome [5] | outcome [6] | outcome [7] | outcome [8] | outcome [9] | outcome [10] | outcome [11] | outcome [12] | outcome [13] | outcome [14] | outcome [15] | outcome [16] | outcome [17] | outcome [18] | outcome [19] | outcome [20]

CN(C)CCCN(C(=O)CCc1ccccc1)c1nc2ccc(F)cc2s1
inactive: outcome [1] | outcome [2] | outcome [3] | outcome [4] | outcome [5] | outcome [6] | outcome [7] | outcome [8] | outcome [9] | outcome [10] | outcome [11] | outcome [12] | outcome [13] | outcome [14] | outcome [15] | outcome [16] | outcome [17] | outcome [18] | outcome [19] | outcome [20]

CCN(CC)c1ncnc2sc3c(c12)CCC3
inactive: outcome [1] | outcome [2] | outcome [3] | outcome [4] | outcome [5] | outcome [6] | outcome [7] | outcome [8] | outcome [9] | outcome [10] | outcome [11] | outcome [12] | outcome [13] | outcome [14] | outcome [15] | outcome [16] | outcome [17] | outcome [18] | outcome [19] | outcome [20]

Cc1nn(-c2cc(C(F)(F)F)ccc2Cl)c2nc(C(Cl)(Cl)Cl)[nH]c(=O)c12
inactive: outcome [1] | outcome [2] | outcome [3] | outcome [4] | outcome [5] | outcome [6] | outcome [7] | outcome [8] | outcome [9] | outcome [10] | outcome [11] | outcome [12] | outcome [13] | outcome [14] | outcome [15] | outcome [16] | outcome [17]
active: activation [18] 191% | potentiation [19] 52.5% | potentiation [20] 218%

COc1cc(C2(c3ccc(O)c(OC)c3)C(=O)Nc3c(C)cc(Br)cc32)ccc1O
inactive: outcome [1] | outcome [2] | outcome [3] | outcome [5] | outcome [6] | outcome [7] | outcome [8] | outcome [9] | outcome [10] | outcome [11] | outcome [12] | outcome [13] | outcome [14] | outcome [16] | outcome [17] | outcome [20]
active: potentiation [4] 22% | potentiation [15] 71.7% | activation [18] 168% | potentiation [19] 36.5%

O=C(/C=C/c1ccccc1Cl)N(c1ccccn1)C1CCCCC1
inactive: outcome [1] | outcome [2] | outcome [3] | outcome [4] | outcome [5] | outcome [6] | outcome [7] | outcome [8] | outcome [9] | outcome [10] | outcome [11] | outcome [12] | outcome [13] | outcome [14] | outcome [15] | outcome [16] | outcome [17]

CC(=O)N1N=C(c2c(-c3ccccc3)c3cc(C)ccc3[nH]c2=O)CC1c1ccco1 (configuration not stated)
inactive: outcome [1] | outcome [2] | outcome [3] | outcome [5] | outcome [6] | outcome [7] | outcome [8] | outcome [9] | outcome [10] | outcome [11] | outcome [13] | outcome [14] | outcome [16] | outcome [17]
active: potentiation [4] 10% | potentiation, percent of control [12] 186% | potentiation [15] 15.5%
